About 83,000 compounds went through this panel and 20% of them were active in at least one assay; those are over-represented in the sample as a whole.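 Results are percent growth after 48 hours of single-concentration exposure. 100 means growth as in untreated cells, lower positive values show inhibition; negative values down to -100 show cell death.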 A number with no mark means an inactive call. Active and inactive are the calls of the source. How the source made its calls: active means growth percent below 10; inactive means the rest.
Tested on: MDA-MB-468 breast
Assay: NCI-60 one-dose screen, 48 h (100 = growth as untreated, 0 = no growth, -100 = all killed)
Conditions: 10 µM unless noted

| Compound | growth |
| --- | --- |
| CS(=O)(=O)c1nccc(-c2c(-c3cccc(OCc4ccccc4)c3)nc3sccn23)n1 | -65.1% (active) |
| COc1ccc2c(c1)C(=O)/C(=C/c1ncc([N+](=O)[O-])n1C)O2 | -12.4% (active) |
| N#CC1CCc2c(c(-c3ccc4nc(N)sc4c3)nc3ccc4[nH]ncc4c23)C1 (stereo not given) | 21.4% |
| CC1CN(Cc2ccccc2)C(=O)NC1=O (stereo not given) | 111% |
| O=C(CCN1C(=O)/C(=C/c2ccc(O)cc2)SC1=S)Nc1ccc(Cl)cc1 | 95.3% |
| CCCCOc1ccc(/C=N/Nc2cc(C)nc3ccc(Cl)cc23)cc1 | -65.9% (active) |
| COc1ccc([C@H]2[C@H](O)C(=O)N2c2cc(OC)c(OC)c(OC)c2)cc1O | 5.56% (active) |
| COc1cccc(C(=O)NNc2nc(Cl)nc(N3CCN(C(c4ccccc4)c4ccccc4)CC3)n2)c1 | -17.1% (active) |
| CC(=O)c1sc(-c2ccc(F)cc2)cc1O | 111% |
| COc1ccc2nc3cc(Cl)ccc3c(N3CCN(c4nccc(Nc5ccccc5)n4)CC3)c2c1 | 37.9% |
| COc1cc(/C(C#N)=C/c2ccc3c(c2OC)OCO3)cc2c1OCO2 | 9.19% (active) |
| Nc1nc(-c2cccc([N+](=O)[O-])c2)c(N=Nc2cccc(Cl)c2)s1 | 11.5% |
| CCOC(=O)/C(=C/c1ccc(OC)cc1)N(CC)CC | 106% |
| CCOC(=O)C1=C(C)N2C(=NC3=C(CCCC/C3=C\c3ccccc3)C2c2ccccc2)S1 (stereo not given) | 103% |
| C(=N\Nc1ccccn1)/c1ccccn1 | -38.7% (active) |
| CC1CCN(CC(=O)Nn2c(COc3ccccc3)nc3ccccc3c2=O)CC1 | 50.9% |
| CC(=O)Oc1ccc(O)cc1 | 95.5% |
| O=S1(=O)NCCCN1CCNc1nccc(-c2c(-c3cccc(O)c3)nc3sccn23)n1 | 78.8% |
| Cc1[nH]nc2ccc3nc(-c4ccc5[nH]ncc5c4)c4c(c3c12)CCCC4 | -6.72% (active) |
| COc1ccccc1N1CCN(CCn2c(=O)c3c(c4ccccc4n3C)n(C)c2=O)CC1 | 92% |

| Compound | growth |
| --- | --- |
| COc1ccc(C(=O)CC(c2ccccc2)C(C#N)c2ccccc2)cc1 (stereo not given) | 69.8% |
| CCOC(=O)c1c(Nc2ccccc2)nn2c(-c3ccc(OC)c(OC)c3)ccnc12 | 37.7% |
| Cc1ccc(S(=O)(=O)OCCCOS(=O)(=O)c2ccc(C)cc2)cc1 | 100% |
| OCc1ncc(-c2ccccc2)s1 | 104% |
| C=CC(=O)N1CC2(CC(n3nc(-c4ccc(Oc5ccccc5)cc4)c4c(N)ncnc43)C2)C1 | -8.12% (active) |
| O=C(O)COc1ccc(OCC(=O)O)cc1 | 2.23% (active) |
| c1ccc2c(c1)oc1cc3c(cc12)nnc1cccn13 | 108% |
| O=C(O)C1CCC(=O)N1C(=O)OCc1ccccc1 (stereo not given) | 106% |
| O=C(NCc1ccc(Cl)cc1Cl)C1CCC(=O)N1c1cccs1 (stereo not given) | 115% |
| C/C=C(/C)C(=O)OC1C=C(CO)C(=O)C(OC(=O)C2(C)OC2C)C1C(C)C (stereo not given) | -66.8% (active) |
| COc1ccc(N2C(=O)C(Oc3ccccc3)C2c2ccc(C)cc2)cc1 (stereo not given) | 122% |
| O=C(Nc1cccc(-n2ccc3c(NC(=O)c4ccccc4)ncnc32)c1)Nc1ccc(Cl)c(C(F)(F)F)c1 | -2.39% (active) |
| CC(C)(C)CC(C)(C)c1ccc(OCCO)cc1 | 113% |
| COC(CCCl)c1ccc(Cl)cc1 (stereo not given) | 102% |
| COc1ccc(C(=O)C2C(C#N)C(C#N)C3c4ccccc4C=CN23)cc1 (stereo not given) | 64.8% |
| CCc1ccc(-c2ccc(Nc3ccccc3)nn2)cc1S(N)(=O)=O | 34.4% |
| O=C1c2cccnc2-c2ncccc21 | 100% [100 µM] |
| COc1ccc2c(c1)c(-c1nonc1-c1cn(C)c3ccccc13)cn2C | 13.9% |
| Nc1nc(Cl)c2c(C(F)(F)F)cn(CC3CCNCC3)c2n1 | 26.8% |
| COc1cc(C2CC(=O)c3ccccc3N2)cc(OC)c1OC (stereo not given) | 90.5% |
